Where “and” joins values, the source holds several entries; their conditions need not be identical. Equal entries are not always repeated. Screen size: about 340,000 compounds; about 700 (0.21%) were called active. The sample as a whole holds a higher share of actives than the screen did. Values without a mark were called inactive. Rule as the data show it: active = inhibition above about 22% (passing the limit was not always enough); inactive = the rest.
biological target: Mu-type opioid receptor (Homo sapiens) + Delta-type opioid receptor (Homo sapiens) (UniProt P35372+P41143); assay: inverse agonists of MOR-DOR heterodimerization, primary screen, cell-based, luminescence (AID 504357); settings: cell-based MOR-DOR heterodimer luminescence, inverse agonism; at 9.3 µM; hits give high values;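 also: 0% = cells with DMSO and 100% = wells without cells with DMSO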
Sequence (P35372 whole entry, looked up): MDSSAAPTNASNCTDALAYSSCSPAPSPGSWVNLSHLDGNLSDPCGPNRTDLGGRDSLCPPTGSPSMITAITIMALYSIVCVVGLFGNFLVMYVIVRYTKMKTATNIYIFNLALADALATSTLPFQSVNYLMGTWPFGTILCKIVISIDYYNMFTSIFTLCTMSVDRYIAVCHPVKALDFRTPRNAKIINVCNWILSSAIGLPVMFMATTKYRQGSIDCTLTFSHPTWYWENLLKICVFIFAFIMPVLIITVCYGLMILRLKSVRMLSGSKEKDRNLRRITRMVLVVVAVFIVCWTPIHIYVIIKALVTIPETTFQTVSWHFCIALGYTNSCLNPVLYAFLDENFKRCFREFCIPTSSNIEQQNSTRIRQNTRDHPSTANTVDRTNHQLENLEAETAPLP
Sequence (P41143 whole entry, looked up): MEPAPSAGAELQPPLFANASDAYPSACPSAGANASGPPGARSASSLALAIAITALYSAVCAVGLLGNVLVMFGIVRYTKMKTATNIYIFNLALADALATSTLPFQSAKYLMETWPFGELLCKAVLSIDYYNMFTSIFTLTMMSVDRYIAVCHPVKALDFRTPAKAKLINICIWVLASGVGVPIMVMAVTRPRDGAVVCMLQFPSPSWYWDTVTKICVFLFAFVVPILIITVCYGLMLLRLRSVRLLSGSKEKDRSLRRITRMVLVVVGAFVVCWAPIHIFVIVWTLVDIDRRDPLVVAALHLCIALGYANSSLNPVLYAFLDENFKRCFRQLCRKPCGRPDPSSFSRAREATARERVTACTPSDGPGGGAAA

Compound	inhibition
Cc1ccc(NC2(C#N)C(=O)Nc3ccccc32)cc1 (configuration not stated)	63.2% (active)
CC(C)(C)SCCSC1=CC(=O)CC(c2ccccc2)C1 (configuration not stated)	-50%
O=C(/C=C/c1ccc(Cl)cc1)NCCCn1ccnc1	1.46%
O=C(Cc1c(Cl)cccc1Cl)NC1CC1	1.58%
Cc1cccc(C)c1NC(=O)CN(C)C(=O)CCC(=O)c1ccccc1	3.3%
Cc1cc(O)c(C2(O)C(=O)Nc3ccccc32)cc1C (configuration not stated)	10.4%
O=C(CNC(=O)c1ccccc1Br)NCCSc1ccc(Br)cc1	3.63%
Cc1ccc(NC(=O)c2cccs2)cc1S(=O)(=O)N(C)C	0.25%
N#CC1=C(N)C(C#N)(C#N)[C@H](c2ccsc2)[C@H]2COCC=C12	25.7% (active)
Cc1cccc(N(C)C(=O)c2cc(S(=O)(=O)N3CCCCC3)c[nH]2)c1	-2.65%
CC(C)NC(=O)CSc1nnc(COc2ccccc2Cl)o1	16.3%
C=CCn1c(N)c(C(=O)OCC(C)C)c2nc3ccccc3nc21	55.7% (active)
CCc1c(C)sc(NC(=O)OC)c1C(=O)N1CCOCC1	5.54%
COc1cc(C(=O)OCC(=O)N(CC(C)C)C2CCS(=O)(=O)C2)ccc1OCC(C)C (configuration not stated)	12.3%
CN(O)C(=S)c1ccccc1	41.1% (active)
O=C(NCCN1CCOCC1)/C(=C/c1ccc(F)cc1)NC(=O)c1ccccc1	18.7%
O=C1CCC(=O)N(O)CCCCCNC(=O)CCC(=O)N(O)CCCCCNC(=O)CCC(=O)N(O)CCCCCN1	8.42%
O=C(O)C(=Cc1ccccc1[N+](=O)[O-])c1ccccc1	9.45%
CC(=O)Nc1ccc(S(=O)(=O)N2CCN(c3ccc([N+](=O)[O-])c(NCCN4CCOCC4)c3)CC2)cc1	4.65%
CCOC(=O)CN1C(=O)C(=O)c2cc(C)ccc21	40.6% (active)
O=C(COC(=O)Cn1cnc2ccccc2c1=O)NCC12CC3CC(CC(C3)C1)C2	0.67%
COC(=O)C1(CCSC)NC(c2ccc(OC)cc2OC)C2C(=O)N(c3cccc(C(C)=O)c3)C(=O)C21 (configuration not stated)	15.3%
Cc1cc(C)c(S(=O)(=O)n2cc(C(C)C(N)C(=O)O)c3ccccc32)c(C)c1 (configuration not stated)	8.06%
CCSC1=NCCN1S(=O)(=O)c1ccc(F)cc1	2.33%

Compound	inhibition
CC1CCCCC1NC(=O)COC(=O)Cc1ccc(Cl)cc1 (configuration not stated)	21.7%
CCc1noc(C)c1C(=O)N1CCN(S(=O)(=O)c2cccc(C(F)(F)F)c2)CC1	9.18%
O=C(CCl)NNc1cccc(Cl)n1	75% (active)
CCOC(=O)c1cccc(NC(=O)C2CCN(c3ncnc4c3nc3n4CCCCC3)CC2)c1	-0.14%
CCCCCCCCCCCCN1[C@@H](CC(C)=O)c2cc(F)cc(F)c2S1(=O)=O	8.79%
Cc1cccc2c1N(CC(=O)OC(C)C)C(=O)C2=O	67.2% (active)
CCOc1ccc(NC(=O)CN(C)CC(=O)NC(C)c2ccccc2)cc1OCC (configuration not stated)	1.67%
NNc1cccc(C=Cc2ccccc2)cc1=O	-23.2%
Oc1[nH]c2ccccc2c1N=Nc1c(F)c(F)c(F)c(F)c1F	13.1%
O/N=C(\c1ccc2c(c1)OCCO2)C1CCCCC1	10.1%
CC(=O)N1c2ccc(S(=O)(=O)N3CCCC(C(=O)Nc4ccc(C)cc4C)C3)cc2CC1C (configuration not stated)	-10.6%
CC1CCN(C(=O)c2ccc3c(=O)n4c(nc3c2)CCCCC4)CC1	-4.92%
CCOC(=O)c1sc(-c2cccc([N+](=O)[O-])c2)cc1N	-25.6%
CCOc1ccc(NC(=O)c2ccc(NC(=O)C3CCCO3)cc2)cc1 (configuration not stated)	12.6%
Cc1ccc(CN(C(=O)c2sc3ccccc3c2Cl)C2CCS(=O)(=O)C2)cc1 (configuration not stated)	-141%
O=C1c2ccccc2C(=O)N1CCOc1ccc(F)cc1	-0.37%
Cc1ccc(C(=O)NC2CCN(C(=O)Nc3ccc(F)cc3)CC2)cc1	6.33%
O=C(NCCSc1ncc(-c2ccccc2)[nH]1)c1ccco1	13.1%
CC(c1ccco1)N(C(=O)c1ccc(S(=O)(=O)N2CCCCC2)cc1)c1ccccn1 (configuration not stated)	13.7%
CSc1ccccc1C(=O)OCC(=O)N1CCN(C(C)=O)CC1	12.6%
CCN1CC=C2C(C#N)=C(N)C(C#N)(C#N)[C@H](c3ccoc3)[C@H]2C1	-33.3%
COC(=O)c1c(NC(=O)C(=O)N2CCCCC2)sc2c1CC(C)(C)OC2	-12.8%
CC(C)OC(=O)CN1CCN(c2ccc(Cl)cc2)CC1	-2.26%
Nc1ccc2c(c1)C(O)c1ccc(Cl)cc1-2 (configuration not stated)	-2.52%

Compound	inhibition
COc1cccc(-c2ccc(C#N)c(SCC(=O)NCCc3ccc(Cl)cc3)n2)c1	-45.6%
O=C(NNC(=O)c1ccc(Cl)cc1Cl)c1cccs1	2.42%
O=C(C1CC(=O)N(c2ccc(F)cc2)C1)N1CCN(c2ccccc2)CC1 (configuration not stated)	14%
CC(C)OC(=O)CN1C(=O)C(=O)c2ccccc21	96.4% (active)
COc1ccc(-n2c(O)c(C=NCC(c3ccco3)N3CCCC3)c3ccccc3c2=O)cc1OC (configuration not stated)	12.1%
C[n+]1ccc(C(=O)NCc2ccccc2)cc1	-0.68%
Cc1cccc(C)c1NC(=O)C(Cl)C(=O)c1ccccc1 (configuration not stated)	34.4% (active)
NS(=O)(=O)c1ccc(N=Nc2c(O)[nH]c3ccc(Br)cc23)cc1	16.9%
C=CCN1C(=O)C(O)(CC(=O)c2ccc(Cl)cc2)c2ccccc21 (configuration not stated)	12%
Cn1c(=S)sc2ccc3ccccc3c21	-28.3%
O=C(COc1ccccc1)Nc1ccc(F)cc1	7.72%
Cc1ccc2c(c1)C(O)(CC(=O)c1cccnc1)C(=O)N2 (configuration not stated)	37.3% (active)
O=C(CCN1CCN(C/C=C/c2ccccc2)CC1)Nc1ccccc1Cl	1.43%
Cc1ccc(CN(CC(=O)NCC2CCCO2)S(=O)(=O)c2ccc(C)cc2)cc1 (configuration not stated)	10.1%
CC(=O)c1ccc(NC(=O)C(C)N(C)CC(=O)Nc2ccccc2Cl)cc1 (configuration not stated)	2.42%
COc1ccccc1C(=O)NC(=O)COC(=O)c1ccco1	3.92%
Cc1c(C(=O)N(Cc2ccccc2)Cc2cccnc2)cnn1-c1ccc(F)cc1	15.9%
CN(C)/C=C1\C=C(c2ccccc2)OC1=O	5.39%
CCOc1ccc(S(=O)(=O)N2CCCC(C(=O)N3CCC(C(N)=O)CC3)C2)cc1Cl (configuration not stated)	5.16%
CC1CCCC(N2CCN(C(=O)c3ccc(F)cc3)CC2)C1 (configuration not stated)	1.43%
Cc1cc(/C=C2/SC(=O)N(CC(=O)OC(C)C)C2=O)c(C)n1C	5.02%
CN(C)/C=C1/Nc2ccccc2C1=O	34.7% (active)
CN1CC(=O)N=C1N	16.7% and 15.6%
CC(OC(=O)CN1C(=O)c2ccccc2C1=O)C(=O)c1ccccc1 (configuration not stated)	9.57%

Source: PubChem BioAssay AID504357 (The Scripps Research Institute Molecular Screening Center, 2011)
